# ChEMBL document CHEMBL3988442, “University of Dundee, Small-Polar-MMV Screening Library” (2021)
# For part of these data: Potency and affinity values are given separately.
# How the values were obtained:
# Design in all cases: scale not given: direction of the effect not stated beside the values
# [1] = biological target: Protein translocase subunit SecA (Escherichia coli (strain K12)) (UniProt P10408); assay: Assay to Identify E. coli SecA ATPase Inhibitors; assay type: functional; settings: 30 µM
# [2] = biological target: T1, Ubiquitin-activating enzyme e1, putative (Leishmania donovani (strain BPK282A1)) (UniProt E9BSI1); assay: Leishmania donovani Ubiquitin Activating Enzyme (LdE1); assay type: functional; settings: 30 µM
# T1 sequence (whole entry): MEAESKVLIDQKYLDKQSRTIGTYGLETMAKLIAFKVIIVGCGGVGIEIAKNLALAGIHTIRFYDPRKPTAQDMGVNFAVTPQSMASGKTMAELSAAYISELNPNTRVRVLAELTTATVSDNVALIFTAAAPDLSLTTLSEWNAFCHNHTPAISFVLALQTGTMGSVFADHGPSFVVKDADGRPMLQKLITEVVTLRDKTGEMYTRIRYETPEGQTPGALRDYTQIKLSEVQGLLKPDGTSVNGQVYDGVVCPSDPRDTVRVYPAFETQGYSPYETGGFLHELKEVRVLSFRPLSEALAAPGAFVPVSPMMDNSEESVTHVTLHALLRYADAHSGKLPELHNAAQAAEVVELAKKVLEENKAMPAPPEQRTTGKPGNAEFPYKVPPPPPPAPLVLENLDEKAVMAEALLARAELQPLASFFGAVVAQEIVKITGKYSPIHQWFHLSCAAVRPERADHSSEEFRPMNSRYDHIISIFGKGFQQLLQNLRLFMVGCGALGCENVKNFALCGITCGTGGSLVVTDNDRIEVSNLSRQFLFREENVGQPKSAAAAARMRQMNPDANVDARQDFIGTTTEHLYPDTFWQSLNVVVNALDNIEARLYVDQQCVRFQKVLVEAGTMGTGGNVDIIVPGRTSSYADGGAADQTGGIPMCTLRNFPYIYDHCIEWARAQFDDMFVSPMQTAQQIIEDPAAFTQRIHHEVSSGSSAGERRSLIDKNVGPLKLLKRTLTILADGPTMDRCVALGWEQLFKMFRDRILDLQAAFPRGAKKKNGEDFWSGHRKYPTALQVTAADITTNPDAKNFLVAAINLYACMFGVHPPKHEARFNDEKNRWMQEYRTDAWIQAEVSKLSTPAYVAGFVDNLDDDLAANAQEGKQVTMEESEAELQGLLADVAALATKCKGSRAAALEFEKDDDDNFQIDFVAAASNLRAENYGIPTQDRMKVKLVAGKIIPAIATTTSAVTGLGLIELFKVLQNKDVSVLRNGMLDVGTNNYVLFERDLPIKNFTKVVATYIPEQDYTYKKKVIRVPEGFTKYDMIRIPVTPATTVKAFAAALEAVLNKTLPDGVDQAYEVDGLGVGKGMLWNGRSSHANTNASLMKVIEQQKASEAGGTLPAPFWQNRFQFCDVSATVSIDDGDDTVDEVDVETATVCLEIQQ
# [3] = biological target: Sialic acid-binding Ig-like lectin 9 (Homo sapiens) (UniProt Q9Y336); assay: Hs-Siglec9 ALPHAscreen SOP 20170721; settings: 10 µM
# [4] = system: Trypanosoma cruzi; assay: Trypanosoma cruzi phosphomannomutase and mannose-1-phosphate guanylyltransferase assay; assay type: functional; settings: 10 µM
# [5] = biological target: T2, Arginase-2, mitochondrial (Homo sapiens) (UniProt P78540); assay: in vitro enzyme assay to detect the production of urea directly proportional to the activity of Arginase II; assay type: functional; settings: 33.3 µM; note: in the data most compounds retested in dose-response had high values
# T2 sequence (whole entry): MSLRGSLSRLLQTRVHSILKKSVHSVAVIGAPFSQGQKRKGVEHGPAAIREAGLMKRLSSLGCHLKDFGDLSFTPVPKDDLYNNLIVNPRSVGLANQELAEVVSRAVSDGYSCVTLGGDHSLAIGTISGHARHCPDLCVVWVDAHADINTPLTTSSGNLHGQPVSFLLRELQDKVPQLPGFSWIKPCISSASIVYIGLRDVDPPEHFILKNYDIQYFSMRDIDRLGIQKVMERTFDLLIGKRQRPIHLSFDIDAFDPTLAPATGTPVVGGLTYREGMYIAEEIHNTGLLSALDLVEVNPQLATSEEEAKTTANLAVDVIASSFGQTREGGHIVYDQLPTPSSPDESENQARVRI
# [6] = biological target: T3, Proteasome subunit beta (Trypanosoma cruzi) (UniProt O96673); assay: Trypanosoma cruzi proteasome chymotrypsin-like activity (TcProtChymo) assay.; note: in the data most compounds retested in dose-response had high values; assay type: functional; settings: 9.37 µM
# T3 sequence (whole entry): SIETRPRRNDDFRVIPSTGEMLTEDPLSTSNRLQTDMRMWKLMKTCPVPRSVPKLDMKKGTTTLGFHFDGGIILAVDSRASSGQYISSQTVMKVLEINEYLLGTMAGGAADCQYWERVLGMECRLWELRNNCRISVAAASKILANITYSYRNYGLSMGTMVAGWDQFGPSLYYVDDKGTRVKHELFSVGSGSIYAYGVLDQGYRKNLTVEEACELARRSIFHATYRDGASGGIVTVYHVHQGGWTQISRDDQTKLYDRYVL
# [7] = species on record: Homo sapiens; assay: To identify inhibition of the IFN signalling (Jak-Stat) pathway via expression of an eGFP reporter gene under the control of an IFN-stimulated response element (ISRE) containing MxA promoter.; assay type: functional; settings: 30 µM
# [8] = biological target: T4, Tyrosyl-tRNA synthetase, putative (Trypanosoma cruzi (strain CL Brener)) (UniProt Q4DSP6); assay: Trypanosoma cruzi tyrosyl tRNA synthetase (TcYRS) _High Tyrosine SOP; assay type: functional; settings: 30 µM; note: in the data most compounds retested in dose-response had high values
# T4 sequence (whole entry): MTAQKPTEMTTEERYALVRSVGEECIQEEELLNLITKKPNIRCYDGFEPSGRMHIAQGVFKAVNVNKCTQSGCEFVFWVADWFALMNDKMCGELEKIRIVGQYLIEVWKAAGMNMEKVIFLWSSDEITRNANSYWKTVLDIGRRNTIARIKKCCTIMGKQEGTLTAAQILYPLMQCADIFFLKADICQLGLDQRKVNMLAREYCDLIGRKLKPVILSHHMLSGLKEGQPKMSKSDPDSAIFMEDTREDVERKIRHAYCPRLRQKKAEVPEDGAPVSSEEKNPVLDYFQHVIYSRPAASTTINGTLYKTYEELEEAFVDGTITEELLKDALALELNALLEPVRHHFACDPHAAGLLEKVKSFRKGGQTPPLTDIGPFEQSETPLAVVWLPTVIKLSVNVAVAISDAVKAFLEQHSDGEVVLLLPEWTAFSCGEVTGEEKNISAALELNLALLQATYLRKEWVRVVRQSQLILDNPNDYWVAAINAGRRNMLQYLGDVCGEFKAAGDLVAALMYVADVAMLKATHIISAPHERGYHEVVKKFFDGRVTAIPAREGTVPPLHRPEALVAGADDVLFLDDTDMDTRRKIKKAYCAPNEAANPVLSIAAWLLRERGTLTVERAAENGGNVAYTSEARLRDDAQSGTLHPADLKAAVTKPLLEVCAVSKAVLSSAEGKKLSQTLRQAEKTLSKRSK
# [9] = biological target: T4, Tyrosyl-tRNA synthetase, putative (Trypanosoma cruzi (strain CL Brener)); assay: Trypanosoma cruzi tyrosyl tRNA synthetase (TcYRS) SOP; assay type: functional; settings: 30 µM
# [10] = biological target: Chromo domain-containing protein 1 (Saccharomyces cerevisiae (strain ATCC 204508 / S288c) (Baker's yeast)) (UniProt P32657); assay: ScCHD-1 Enzyme Inhibition Assay; assay type: functional; settings: 30 µM; note: in the data most compounds retested in dose-response had high values
# Chromo domain-containing protein 1 (Saccharomyces cerevisiae (strain ATCC 204508 / S288c) (Baker's yeast)), sequence (P32657 whole entry, the tested form may be a part): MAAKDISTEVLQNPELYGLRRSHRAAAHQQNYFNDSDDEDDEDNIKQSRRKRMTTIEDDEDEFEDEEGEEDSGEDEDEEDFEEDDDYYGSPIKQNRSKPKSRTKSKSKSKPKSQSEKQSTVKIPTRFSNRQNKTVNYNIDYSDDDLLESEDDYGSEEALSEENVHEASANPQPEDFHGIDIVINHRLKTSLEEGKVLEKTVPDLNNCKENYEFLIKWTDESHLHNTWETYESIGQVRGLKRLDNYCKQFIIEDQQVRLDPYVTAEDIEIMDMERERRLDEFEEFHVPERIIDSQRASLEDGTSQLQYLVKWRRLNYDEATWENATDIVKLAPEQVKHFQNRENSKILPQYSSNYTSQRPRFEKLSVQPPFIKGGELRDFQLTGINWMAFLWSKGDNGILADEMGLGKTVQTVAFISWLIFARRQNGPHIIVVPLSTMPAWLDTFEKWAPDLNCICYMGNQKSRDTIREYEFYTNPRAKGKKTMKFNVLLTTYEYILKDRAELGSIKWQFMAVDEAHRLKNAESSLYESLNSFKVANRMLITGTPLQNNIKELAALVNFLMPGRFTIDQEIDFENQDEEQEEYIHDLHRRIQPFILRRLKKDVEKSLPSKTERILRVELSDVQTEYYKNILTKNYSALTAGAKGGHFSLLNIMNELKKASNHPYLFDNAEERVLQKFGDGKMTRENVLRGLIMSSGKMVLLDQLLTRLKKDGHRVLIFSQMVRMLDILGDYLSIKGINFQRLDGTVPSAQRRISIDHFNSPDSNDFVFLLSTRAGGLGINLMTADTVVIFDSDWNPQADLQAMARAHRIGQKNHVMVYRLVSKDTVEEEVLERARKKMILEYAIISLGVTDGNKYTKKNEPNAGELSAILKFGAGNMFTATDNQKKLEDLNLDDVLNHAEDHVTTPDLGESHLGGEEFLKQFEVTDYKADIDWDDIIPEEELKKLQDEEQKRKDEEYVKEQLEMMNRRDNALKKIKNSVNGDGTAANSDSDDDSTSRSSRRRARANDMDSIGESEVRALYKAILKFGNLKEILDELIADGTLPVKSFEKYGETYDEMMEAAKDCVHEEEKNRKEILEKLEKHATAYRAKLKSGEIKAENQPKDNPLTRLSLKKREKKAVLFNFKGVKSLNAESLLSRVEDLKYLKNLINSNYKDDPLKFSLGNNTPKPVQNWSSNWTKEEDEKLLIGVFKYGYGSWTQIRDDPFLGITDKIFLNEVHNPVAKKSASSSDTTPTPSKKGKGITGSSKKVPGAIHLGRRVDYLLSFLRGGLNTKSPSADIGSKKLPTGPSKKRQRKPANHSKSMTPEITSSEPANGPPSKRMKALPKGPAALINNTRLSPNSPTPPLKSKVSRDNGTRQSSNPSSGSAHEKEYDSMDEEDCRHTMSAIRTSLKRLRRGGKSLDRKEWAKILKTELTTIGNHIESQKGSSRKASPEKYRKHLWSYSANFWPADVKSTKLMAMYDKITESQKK
# Protein translocase subunit SecA (Escherichia coli (strain K12)), sequence (P10408 whole entry): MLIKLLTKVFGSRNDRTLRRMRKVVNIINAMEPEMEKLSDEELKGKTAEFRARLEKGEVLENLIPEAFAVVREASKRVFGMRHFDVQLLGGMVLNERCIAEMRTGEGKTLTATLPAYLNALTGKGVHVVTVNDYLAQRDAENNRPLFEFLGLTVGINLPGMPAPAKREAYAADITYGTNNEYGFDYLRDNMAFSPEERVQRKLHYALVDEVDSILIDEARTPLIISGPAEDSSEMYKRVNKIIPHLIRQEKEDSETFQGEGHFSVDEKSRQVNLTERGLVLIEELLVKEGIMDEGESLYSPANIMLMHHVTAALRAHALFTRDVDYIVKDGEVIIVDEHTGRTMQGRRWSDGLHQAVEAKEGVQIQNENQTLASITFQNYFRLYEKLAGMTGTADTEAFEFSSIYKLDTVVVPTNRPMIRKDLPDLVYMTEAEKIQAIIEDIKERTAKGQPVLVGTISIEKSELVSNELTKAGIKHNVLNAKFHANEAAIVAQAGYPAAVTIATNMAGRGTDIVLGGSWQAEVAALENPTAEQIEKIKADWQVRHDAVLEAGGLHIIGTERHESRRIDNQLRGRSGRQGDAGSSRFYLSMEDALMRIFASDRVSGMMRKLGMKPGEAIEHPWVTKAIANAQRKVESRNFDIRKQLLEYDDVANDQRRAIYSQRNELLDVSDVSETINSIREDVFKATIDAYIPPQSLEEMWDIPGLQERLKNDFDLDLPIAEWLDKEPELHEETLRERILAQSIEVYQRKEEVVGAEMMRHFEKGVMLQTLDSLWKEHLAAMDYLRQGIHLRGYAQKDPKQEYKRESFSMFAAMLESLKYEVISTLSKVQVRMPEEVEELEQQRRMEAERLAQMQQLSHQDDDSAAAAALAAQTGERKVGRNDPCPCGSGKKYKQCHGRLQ
# Sialic acid-binding Ig-like lectin 9 (Homo sapiens), sequence (Q9Y336 whole entry): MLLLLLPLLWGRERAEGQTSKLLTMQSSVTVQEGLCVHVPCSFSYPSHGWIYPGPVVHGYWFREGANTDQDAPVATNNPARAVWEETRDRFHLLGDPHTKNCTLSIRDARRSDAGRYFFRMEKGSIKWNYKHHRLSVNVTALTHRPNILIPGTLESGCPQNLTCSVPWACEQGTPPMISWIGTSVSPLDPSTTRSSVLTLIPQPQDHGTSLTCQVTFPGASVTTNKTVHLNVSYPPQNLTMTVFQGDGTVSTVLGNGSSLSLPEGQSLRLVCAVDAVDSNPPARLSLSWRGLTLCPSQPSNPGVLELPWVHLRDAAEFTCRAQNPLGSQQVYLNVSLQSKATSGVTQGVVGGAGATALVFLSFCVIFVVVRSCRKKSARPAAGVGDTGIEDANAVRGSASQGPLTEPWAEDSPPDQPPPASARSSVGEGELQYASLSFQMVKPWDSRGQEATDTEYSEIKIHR
smiles,measurement,setting,value
Cc1ccc2oc(C(=O)N3CCCC(n4nc(C)cc4C)C3)cc2n1 (stereo not given),Percent Effect,[1],-4.01%
same,Percent Effect,[2],10.3%
same,Percent Effect,[3],6.58%
same,Percent Effect,[4],0.845%
same,Percent Effect,[5],1.23%
same,Percent Effect,[6],4.01%
same,Percent Effect,[7],-2.91%
same,Percent Effect,[8],4.31%
same,Percent Effect,[9],13.2%
same,Percent Effect,[10],3.09%
Cc1cc(NCc2cccnc2)n2nc(C)cc2n1,Percent Effect,[1],-3.79%
same,Percent Effect,[2],2.7%
same,Percent Effect,[3],4.53%
same,Percent Effect,[4],-2.62%
same,Percent Effect,[5],1.75%
same,Percent Effect,[6],16.9%
same,Percent Effect,[7],17.8%
same,Percent Effect,[8],4.79%
same,Percent Effect,[9],14.6%
same,Percent Effect,[10],-3.52%
O=S(=O)(NCCN1CCCCC1Cn1cncn1)c1ccccc1 (stereo not given),Percent Effect,[1],-1.12%
same,Percent Effect,[2],0%
same,Percent Effect,[3],6.15%
same,Percent Effect,[4],1.68%
same,Percent Effect,[5],7.99%
same,Percent Effect,[6],-5.61%
same,Percent Effect,[7],-18.3%
same,Percent Effect,[8],1.96%
same,Percent Effect,[9],9.41%
same,Percent Effect,[10],-1.75%
CN(C)[C@@H]1CN(Cc2ccoc2)C[C@@H]2CCCO[C@@H]21,Percent Effect,[1],0.454%
same,Percent Effect,[2],-11.7%
same,Percent Effect,[3],0.192%
same,Percent Effect,[4],-1.46%
same,Percent Effect,[5],-1.62%
same,Percent Effect,[6],5.74%
same,Percent Effect,[7],-2.15%
same,Percent Effect,[8],0.526%
same,Percent Effect,[9],-2.56%
same,Percent Effect,[10],-1.39%
O=C1CCCN1Cc1nnc2n1CCN(Cc1ccoc1)CC2,Percent Effect,[1],-6.7%
same,Percent Effect,[2],9.09%
same,Percent Effect,[3],-2.11%
same,Percent Effect,[4],-3.94%
same,Percent Effect,[5],1.83%
same,Percent Effect,[6],0.601%
same,Percent Effect,[7],26.1%
same,Percent Effect,[8],-1.93%
same,Percent Effect,[9],-2.5%
same,Percent Effect,[10],-3.88%
O=C(c1ccncc1)N1CCC2(CC1)CC(Oc1cccnc1)CO2 (stereo not given),Percent Effect,[1],-6.1%
same,Percent Effect,[2],-16.9%
same,Percent Effect,[3],6.5%
same,Percent Effect,[4],2.43%
same,Percent Effect,[5],-2.02%
same,Percent Effect,[6],5.91%
same,Percent Effect,[7],-1.58%
same,Percent Effect,[8],3.68%
same,Percent Effect,[9],2.56%
same,Percent Effect,[10],-0.282%
COc1ccccc1OCC(=O)NS(=O)(=O)c1ccc(C)s1,Percent Effect,[1],-1.64%
same,Percent Effect,[2],5.2%
same,Percent Effect,[3],0.674%
same,Percent Effect,[4],-0.746%
same,Percent Effect,[5],7.58%
same,Percent Effect,[6],6.49%
same,Percent Effect,[7],5.05%
same,Percent Effect,[8],0.98%
same,Percent Effect,[9],16.5%
same,Percent Effect,[10],-3.45%
CN(C)c1cc(CNC(=O)Nc2ccc(S(C)(=O)=O)nc2)ccn1,Percent Effect,[1],-1.24%
same,Percent Effect,[2],10.3%
same,Percent Effect,[3],-5.84%
same,Percent Effect,[4],0.845%
same,Percent Effect,[5],1.64%
same,Percent Effect,[6],10.3%
same,Percent Effect,[7],-0.626%
same,Percent Effect,[8],6.22%
same,Percent Effect,[9],25.3%
same,Percent Effect,[10],-2.59%
CCOc1ncccc1CNC(=O)Nc1ccc(N(C)C)nc1,Percent Effect,[1],-5.71%
same,Percent Effect,[2],2.6%
same,Percent Effect,[3],-6.42%
same,Percent Effect,[4],-9.89%
same,Percent Effect,[5],-2.66%
same,Percent Effect,[6],15.3%
same,Percent Effect,[7],13.9%
same,Percent Effect,[8],0.98%
same,Percent Effect,[9],4.71%
same,Percent Effect,[10],-9.6%
CCn1cc(C(=O)N2CCCC(c3[nH]ncc3S(C)(=O)=O)C2)cn1 (stereo not given),Percent Effect,[1],-2.25%
same,Percent Effect,[2],12%
same,Percent Effect,[3],-0.292%
same,Percent Effect,[4],0.395%
same,Percent Effect,[5],-0.443%
same,Percent Effect,[6],13.1%
same,Percent Effect,[7],-2.06%
same,Percent Effect,[8],4.23%
same,Percent Effect,[9],20%
same,Percent Effect,[10],-20.4%
Cn1cc(CC(=O)N2CCC(Nc3cccnn3)CC2)c2ccccc21,Percent Effect,[1],-3.59%
same,Percent Effect,[2],18.2%
same,Percent Effect,[3],3.22%
same,Percent Effect,[4],3.73%
same,Percent Effect,[5],-7.99%
same,Percent Effect,[6],5.96%
same,Percent Effect,[7],4.59%
same,Percent Effect,[8],7.84%
same,Percent Effect,[9],32.9%
same,Percent Effect,[10],-10.9%
Cc1c[nH]cc1C(=O)N1CCN(CCc2cccs2)CC1,Percent Effect,[1],-4.85%
same,Percent Effect,[2],5.13%
same,Percent Effect,[3],-6.52%
same,Percent Effect,[4],3.29%
same,Percent Effect,[5],2.05%
same,Percent Effect,[6],-3.67%
same,Percent Effect,[7],3.15%
same,Percent Effect,[8],5.26%
same,Percent Effect,[9],8.43%
same,Percent Effect,[10],0.816%
